In PubChem BioAssay (Tox21):
Results filed as inconclusive are left out. Active and inactive are the calls of the source. Unless noted, the call rests on the fitted dose curve; in most records, active means well fitted curve in the direction sought with a large enough effect in the repeat runs; inconclusive means weak or mixed curves; inactive means no such curve, though single readings can be large; an effect the other way counts as inactive or inconclusive.

How the values were obtained:
[1] = qHTS assay to identify small molecule agonists of the vitamin D receptor (VDR) signaling pathway - cell viability counter screen (AID 743224); further: series mostly up to about 63 µM; nearly all actives have a fitted effect of over 50% in size
Summary of the method: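 VDR-bla cell line, quantitative HTS format; 16 h compound incubation (37C, 5% CO2); ATP-based CellTiter-Glo luminescence measured in the reporter assay wells.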

[2] = qHTS assay to identify small molecule antagonists of the vitamin D receptor (VDR) signaling pathway - cell viability counter screen (AID 743225); further: nearly all actives have a fitted effect of over 50% in size
Summary of the method: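 Parallel cytotoxicity test: VDR-UAS-bla HEK 293T, 3 nM (final) 1-alpha,25-dihydroxyvitamin D3 with test compound, 16 h, 37C. Endpoint is CellTiter-Glo luminescence in the same wells.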

[3] = qHTS assay to identify small molecule agonists of the NFkB signaling pathway (AID 1159509; active means well fitted curve in the direction sought with a large enough effect in the signal ratio in the repeat runs, not every such curve was filed as active; the % refers to the signal ratio; further: series mostly up to about 61 µM)
Summary of the method: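 NFkB-bla ME-180 cells carry a beta-lactamase reporter under an NF-kB response element. They were plated overnight, then exposed to compounds for 5 h at 37 C. Read-out is LiveBLAzer FRET after 1.5 hr at room temperature (405 nm excitation; 460/530 nm emission).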

[4] = qHTS assay to identify small molecule agonists of the NFkB signaling pathway - cell viability counter screen (AID 1159515; calls by dose curve; further: series mostly up to about 61 µM; nearly all actives have a fitted effect of over 55% in size)
Summary of the method: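 Viability in NFkB-bla ME-180 cells was measured by CellTiter-Glo luminescence, 30 min room temperature, in wells already treated 5 hr with compounds and read for reporter FRET.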

[5] = qHTS assay to identify small molecule agonists of the endoplasmic reticulum stress response signaling pathway (AID 1159516; active means well fitted activation curve with a large enough effect in the signal ratio in the repeat runs, not every such curve was filed as active; the % refers to the signal ratio)
Summary of the method: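 ER stress element reporter (bla) in HeLa. 1,500 cells/well, overnight attachment; 5 hr compound; 2 hr RT substrate; dual-emission fluorescence.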

[6] = qHTS assay to identify small molecule agonists of the endoplasmic reticulum stress response signaling pathway - cell viability counter screen (AID 1159517; calls by dose curve;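 further: HeLa cells carrying an ER stress response element beta-lactamase reporter; series mostly up to about 61 µM; nearly all actives have a fitted effect of over 50% in size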)
Summary of the method: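 HeLa cells carrying an ESRE-driven beta-lactamase reporter receive compound for 5 hr at 37 C. Cell viability is then gauged with CellTiter-Glo by luminescence, 30 min at room temperature.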

[7] = qHTS assay to identify small molecule antagonists of the retinoid-related orphan receptor gamma (ROR-gamma) signaling pathway - cell viability counter screen (AID 1159520); further: nearly all actives have a fitted effect of over 50% in size
Summary of the method: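 Cytotoxicity was read from cellular ATP (CellTiter-Glo luminescence) after 16 hr at 37 C with 1 uM doxycycline induction. The inducer was added 2 hr after compound transfer to Tet-on ROR gamma CHO cells.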

[8] = molecular target: Nuclear receptor ROR-gamma (Homo sapiens) (UniProt P51449); assay: qHTS assay to identify small molecule antagonists of the retinoid-related orphan receptor gamma (ROR-gamma) signaling pathway (AID 1159521)
Summary of the method: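 Decreased RORE-driven luciferase luminescence indicates antagonism. Tet-on RORγ CHO cells received compound, then 1 uM final doxycycline 2 h later; signal read after 16 h incubation.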

[9] = qHTS assay to identify small molecule agonists of the AP-1 signaling pathway - cell viability counter screen (AID 1159525; calls by dose curve; further: nearly all actives have a fitted effect of over 55% in size)
Summary of the method: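 Luminescent ATP readout (Cell Titer Glo, 30 min RT), normalised to DMSO and tetra n-octyl ammonium bromide controls. Cells were ME-180 AP-1-bla in 0.5% dialyzed FBS Opti-MEM, with a 5 h, 37 °C compound exposure.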

[10] = qHTS assay to identify small molecule agonists of the AP-1 signaling pathway (AID 1159526; calls by dose curve)
[11] = qHTS assay to identify small molecule agonists of the RXR signaling pathway - cell viability counter screen (AID 1159529)
Summary of the method: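 In this parallel viability measure, GeneBLAzer RXR-alpha HEK 293T cells (2% charcoal-stripped FBS) were given a 5 hr preincubation, treated with compounds 16 hr at 37 C, and read by CellTiter-Glo luminescence.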

[12] = qHTS assay to identify small molecule antagonists of the retinoid acid receptor (RAR) signaling pathway - cell viability counter screen (AID 1159551); further: nearly all actives have a fitted effect of over 35% in size
Summary of the method: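 Following overnight attachment, C3RL4 reporter cells received DMSO-dissolved compounds and then retinol (1 uM final). Six hours later at 37 C, ATP content was measured by CellTiter-Glo luminescence.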

[13] = qHTS assay to identify small molecule antagonists of the retinoic acid receptor (RAR) signaling pathway (AID 1159552; further: nearly all actives have a fitted effect of over 50% in size)
Summary of the method: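 C3RL4 RARE-luc cells, overnight plating; retinol 1 uM final added right after compound; 6 hr 37 C; luciferase read at 30 min RT.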

[14] = qHTS assay to identify small molecule agonists of the retinoic acid receptor (RAR) signaling pathway (AID 1159553); further: potency means the concentration at half of the fitted maximal effect
Summary of the method: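 Cell line C3RL4, RARE luciferase reporter. Treatment: compounds in DMSO, 6 hr, 37 C, 5% CO2, after overnight plating. Detection: luminescence, 30 min RT after reagent.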

Measured: Potency

O=[N+]([O-])c1cccc(I)c1
inactive: all assays above

CCC[Si](OC)(OC)OC
not listed: [2]
inactive: all other assays above

Cc1ccc(NC(=O)c2ccc(CN3CCN(C)CC3)cc2)cc1Nc1nccc(-c2cccnc2)n1
not listed: [1] | [2] | [13] | [14]
inactive: all other assays above

CCc1ccc2c(c1)C(=O)c1ccccc1C2=O
active: [14] 1.72 µM
inactive: all other assays above

CC(C)(C)N
inactive: all assays above

N#CCCCC(C#N)CCC#N (stereo unspecified)
inactive: all assays above

CC1=C(C)C(=O)C(C(CCCCCC(=O)O)c2ccccc2)=C(C)C1=O (stereo unspecified)
inactive: all assays above

CCCC(=O)OCCC(C)C
inactive: all assays above

CCCCCCCCCC(C)C=O (stereo unspecified)
not listed: [2] | [14]
inactive: all other assays above

CC(C(=O)O)c1ccc(/C=C2\CCCCC2=O)cc1 (stereo unspecified)
active: [14] 15 µM
inactive: all other assays above

O=C(O)c1ccncc1
inactive: all assays above

CCOc1ccc2c(c1)C(C)CC(C)(C)N2 (stereo unspecified)
active: [14] 54.5 µM
inactive: all other assays above

OCC(O)c1ccccc1 (stereo unspecified)
not listed: [2]
inactive: all other assays above

CCOc1ccccc1O
inactive: all assays above

Cc1ccc2c(Cl)cc(Cl)c(O)c2n1
inactive: all assays above

Nc1ncnc2c1ncn2[C@@H]1O[C@H](CO)[C@@H](O)[C@H]1O
inactive: all assays above

O=C1c2ccccc2C(=O)C1c1ccc2ccccc2n1
active: [14] 0.108 µM
inactive: all other assays above

C1=COCCC1
inactive: all assays above

O=C1c2ccccc2C(=O)c2c1ccc(O)c2O
inactive: all assays above

COC(=O)/C=C/C(C)=C\C=C\C(C)=C\C=C\C=C(C)\C=C\C=C(C)\C=C\C(=O)O
active: [14] 61.1 µM
inactive: all other assays above

CC(C)(C)c1ccc(CCC=O)cc1
inactive: all assays above

OCCOc1cccc(OCCO)c1
not listed: [14]
inactive: all other assays above

CCCC1CCCC(=O)O1 (stereo unspecified)
not listed: [2]
inactive: all other assays above

CCOC(C)OCC
inactive: all assays above

CCCc1nc(C)c2c(=O)[nH]c(-c3cc(S(=O)(=O)N4CCN(CC)CC4)ccc3OCC)nn12
inactive: all assays above

CC(CCl)OC(C)CCl (stereo unspecified)
inactive: all assays above

CCC(C)C1N=C(C)C(C)S1 (stereo unspecified)
inactive: all assays above

CC(=O)Nc1cccc(N)c1
not listed: [2]
inactive: all other assays above

C/C(=C(\CCO)SS/C(CCO)=C(\C)N(C=O)Cc1cnc(C)nc1N)N(C=O)Cc1cnc(C)nc1N
inactive: all assays above

CCOC(=O)CC(O)(CC(=O)OCC)C(=O)OCC
inactive: all assays above

COC(=O)c1cc(Cl)ccc1[N+](=O)[O-]
inactive: all assays above

O=c1c2ccccc2oc2ccccc12
active: [14] 27.3 µM
inactive: all other assays above

CC(C(=O)O)c1ccc2c(c1)Cc1cccnc1O2 (stereo unspecified)
inactive: all assays above

O=C1C=CCCC1
inactive: all assays above

Cc1c(Cl)cccc1Nc1ccccc1C(=O)O
inactive: all assays above

O=C(Nc1ccc2c(c1)Cc1ccccc1-2)C(F)(F)F
active: [14] 6.86 µM
inactive: all other assays above

N#C[C@@H]1CC(F)(F)CN1C(=O)CNC1CC2CCC(C1)N2c1ncccn1 (stereo partly specified)
not listed: [1]
inactive: all other assays above
